Screening data (PubChem)
The list is not random: actives were taken first. Their share in the collection is about 2.8%.
Peg3 promoter – Peg3 promoter activity inhibition; HeLa PEG-Prom luciferase reporter, luminescence, overnight; actives 1.7% (n = 360,000); inhibition, % at 20 µM;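 active = inhibition of at least 50% at 20 µM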
KKLEB tox – reduces viability of KKLEB cystic fibrosis airway cells; KKLEB CF airway cells viability, ATPlite luminescence, overnight; stronger effect = lower value; cells stimulated with P. aeruginosa culture filtrate; activity change (cytotoxicity), % at 5 µM; actives 0.36% (n = 360,000); AID 602141;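 active = corrected activity change at or below -50% at 5 µM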
Shn3 inh set2 – Schnurri-3 reporter inhibition in Clone20 osteoblasts | actives 0.52% (n = 360,000) | AID 588674 | inhibition, % at 12.5 µM | Clone20 osteoblast Shn3 3'UTR firefly luciferase, 24 h;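 active = mean inhibition of at least 75% with every replicate also reaching 75%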
HIF-2a inh – inhibitors of HIF-2a; inhibition, % at 18.8 µM; 786-0 RCC cells HIF-2a reporter, luciferase luminescence, overnight; actives 0.72% (n = 360,000); AID 624352;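 active = inhibition of the luminescence signal of 40% or more relative to plate controls, in a single-dose primary screen at 18.75 µM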
CF NFkB inh – cystic fibrosis NF-kB activation inhibition | KKLEB NF-kB-GFP reporter, PAF-induced, GFP fluorescence overnight | inhibition, % at 5 µM | actives 0.86% (n = 360,000) | AID 588850;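 active = at least 50% inhibition at 5 µM, scaled per plate between neutral and stimulator controls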;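 note: PAF is a Pseudomonas aeruginosa culture filtrate used as stimulus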
MITF TRPM1 inh – reduces MITF-dependent TRPM1 promoter luciferase signal. SK-MEL-5 TRPM1 promoter luciferase, 24 h. inhibition, % at 12.5 µM. actives 0.83% (n = 330,000). AID 488899;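 active = mean inhibition across replicates of 60% or more, whatever share of single replicates reaches that level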
CF NFkB inh conf – confirmation of cystic fibrosis induced NF-kB inhibitors; shares compounds with CF NFkB inh; KKLEB CF airway cells, PAF-induced NF-kB-GFP fluorescence, overnight; inhibition, % at 5 µM; actives 64% (n = 1,300); AID 602472; in the data active = inhibition above about 40%;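 note: stimulus PAF is a Pseudomonas aeruginosa filtrate and not platelet activating factor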
Numbers stand for hits; . = inactive; / = no result given.

SMILES	Peg3 promoter	KKLEB tox	Shn3 inh set2	HIF-2a inh	CF NFkB inh	MITF TRPM1 inh	CF NFkB inh conf
COc1ccc(N2CCN(c3cc(C)c4ccc(O)cc4n3)CC2)cc1	.	.	.	.	.	/	/
CC1(C)CC(=O)C2=C(C1)N(CCN1CCOCC1)C1=C(C(=O)CC(C)(C)C1)C2c1ccc(Cl)cc1	.	.	.	.	57	.	.
COc1ccc(-c2oc3ccc(-c4ccc(OC)nc4)cc3c2C#CC2(O)CCCCC2)cc1	.	.	.	.	64.4	.	54.2
O=C(CSc1ccc2ccccc2n1)NCCCN1CCCC1=O	.	.	.	.	.	.	/
O=C(Nc1ccc(F)cc1)Nc1ccc(N2CCCC2)c(S(=O)(=O)Nc2ccccc2Cl)c1	.	.	.	.	60.2	74.7	70.6
CCc1ccc(NC(=S)N2CCCC(C(F)(F)F)C2)cc1 (stereo not given)	.	.	.	.	.	.	/
Cc1c(C(=O)N2CCC(Cc3ccccc3)CC2)cccc1[N+](=O)[O-]	.	.	.	.	51	.	43
O=C(Nc1ccccc1)Nc1ncc([N+](=O)[O-])s1	.	.	.	.	57.1	.	86.7
COc1ccc(NC(=O)CN(C)C(=O)CSc2ccc(Br)cc2)cc1	.	.	.	.	.	.	/
COc1cccc(-c2sc3ccccc3c2-c2ccc(OCCN3CCCC3)cc2)c1	100	.	.	.	54	.	.
COc1ccc(NC(=O)c2ccc([N+](=O)[O-])o2)cc1	.	.	.	.	51	.	.
CC(=O)Nc1cccc(NC(=O)c2cc(-c3cccnc3)nc3ccc(Br)cc23)c1	60.9	.	.	.	83.6	.	57.1
CCCC1/C(=N/O)CC(c2ccccc2)NC1c1ccccc1 (stereo not given)	60	.	.	.	75	.	60
CCCCc1ccc(NC(=S)Nc2ccc(Nc3ccc(OC)cc3)cc2)cc1	.	.	.	.	52.2	.	.
CCCCOC(=O)Nc1ccc(S(=O)(=O)Nc2nc(C)cc(C)n2)cc1	.	.	.	.	53	.	.
COc1cccc(C(=O)N/N=C(/CCC(=O)O)c2ccccc2)c1	.	.	.	.	.	.	/
CCOc1ccc2nc(SCC(=O)c3ccc(O)cc3O)sc2c1	.	.	.	.	58.1	.	44.9
COc1cc(Cl)c([C@@H]2C[C@H]3CN(c4ccccc4)C(=O)[C@]34CCCN24)cc1OC	.	.	.	.	.	.	/
COc1ccc(NC(=O)C2Cc3c(-c4cccc(C(N)=O)c4)ccnc3O2)cc1OC (stereo not given)	.	.	.	.	.	/	/
Cc1ccc(NC(=O)N2CCc3ccccc32)cc1	.	.	.	.	.	.	/
Nc1nccc(-c2ccc(-n3cnc4ccccc43)cc2)n1	.	.	.	.	76.7	.	80.2
CSc1ccc(CN(C)C(=O)CNC(=O)c2sc3ccccc3c2Cl)cc1	.	.	.	.	.	.	/
O=C1C(NS(=O)(=O)c2cccs2)=C(N2CCOCC2)C(=O)c2ccccc21	.	.	.	.	.	.	/
Cc1cccc(NC(=O)C23CCC(C)(C(=O)O2)C3(C)C)c1 (stereo not given)	.	.	.	.	.	.	/
c1ccc(-c2sc3ccccc3c2-c2ccc(OCCN3CCCC3)cc2)cc1	93	.	.	.	52	.	.
SMILES	Peg3 promoter	KKLEB tox	Shn3 inh set2	HIF-2a inh	CF NFkB inh	MITF TRPM1 inh	CF NFkB inh conf
Cc1cc(Cl)ccc1OCCCC(=O)NNC(=O)c1ccccc1O	.	.	.	.	.	.	/
CCn1cc2nc(SCC(=O)Nc3ccccc3F)n(Cc3ccccc3)c(=O)c2n1	.	.	.	.	.	.	/
O=C(NCc1ccccn1)C1CCCN(S(=O)(=O)c2cc(Cl)ccc2Cl)C1 (stereo not given)	99.0	.	.	.	87.2	98.1	.
Cc1ccc(NC(=S)NC(=O)c2ccccc2)cc1NC(=S)NC(=O)c1ccccc1	.	.	.	.	64	.	.
CN(C)c1ccc(C(C(=O)NC2CCCCC2)N(Cc2ccco2)C(=O)c2snc(C(N)=O)c2N)cc1 (stereo not given)	.	.	.	.	87.7	.	79.3
Cc1ccc(-c2c(C#N)c(N)n3c(nc4ccccc43)c2C#N)cc1	.	.	.	.	55	.	50
Nc1cc2c(cc1Br)[nH]c(=O)c1ccccc12	.	.	.	.	58.2	93.0	.
C=CSc1sc(Cl)c(N2CCOCC2)c1[N+](=O)[O-]	.	.	.	.	.	.	/
CCOC(=O)c1[nH]c(C)c(C(=O)N2CCc3ccccc32)c1C	.	.	.	.	53.5	.	56.8
COc1ccc(F)cc1CSc1nnnn1-c1ccc(O)cc1	.	.	.	.	.	.	/
COc1ccc(CCNC(=O)c2cccc([N+](=O)[O-])c2)cc1OC	.	.	.	.	62	.	.
COC(=O)/C(=C\c1ccc([N+](=O)[O-])o1)NC(=O)c1ccccc1	.	.	.	.	.	.	/
Cc1ccccc1C(=O)N1CCN(c2ccc(NC(=O)c3cccc(OC(C)C)c3)cc2)CC1	.	.	.	.	53.0	.	53.1
Cc1ccccc1C(=O)N1CCN(c2ccc(NC(=O)CSc3ccc(Cl)cc3)cc2)CC1	.	.	.	.	61.2	.	71.2
COc1ccc2c(=O)cc(-c3ccncc3)oc2c1OC	89	.	.	.	59	.	77
O=C(NCC1CC1)Nc1cccc(C(F)(F)F)c1	.	.	.	.	.	.	/
Cc1ccc(N(CC(=O)N2CCN(c3ccc(F)cc3)CC2)S(=O)(=O)c2c(C)noc2C)cc1	.	.	.	.	.	.	/
Cc1ccc(NC(=O)C2SC(=Nc3ccccc3)C(C(=O)Nc3ccc(Cl)cc3)=C2N)cc1 (stereo not given)	.	.	.	.	.	.	/
O=C(CCN1C(=O)/C(=C/c2ccc(F)cc2)SC1=S)NNC(=O)c1ccncc1	.	.	.	.	.	.	/
Fc1ccc(COc2ccccc2CNCc2ccncc2)cc1	.	.	.	.	.	.	/
Cc1c(NC(=O)c2cc(-c3cccs3)nc3ccccc23)c(=O)n(-c2ccccc2)n1C	54	.	.	.	65	.	64
CCCC(=O)N1CCN(c2ccc(NC(=O)c3ccc([N+](=O)[O-])o3)cc2Cl)CC1	111	.	96	90	74	91	.
N#Cc1nc(-c2cccc(Cl)c2)oc1N1CCC(C(N)=O)CC1	.	.	.	.	.	.	/
